From PubChem BioAssay AID1502 (Sanford-Burnham Center for Chemical Genomics, 2009)
This is one part of the list. Values without a mark were called inactive. Calls of active or inactive are those of the source. No stated cut-off is given here; in the data, active means inhibition above about 40%; inactive means the rest.

target: Runt-related transcription factor 1 (Homo sapiens) + Core-binding factor subunit beta (Homo sapiens) (UniProt Q01196+Q13951); experiment: inhibitors of RUNX1 Runt–CBFb binding, biochemical, TR-FRET (AID 1502); conditions: TR-FRET RUNX1 Runt domain-CBFb binding; at 20 µM; hits give high values
Sequence (Q01196 whole entry, looked up, the tested form may be a part): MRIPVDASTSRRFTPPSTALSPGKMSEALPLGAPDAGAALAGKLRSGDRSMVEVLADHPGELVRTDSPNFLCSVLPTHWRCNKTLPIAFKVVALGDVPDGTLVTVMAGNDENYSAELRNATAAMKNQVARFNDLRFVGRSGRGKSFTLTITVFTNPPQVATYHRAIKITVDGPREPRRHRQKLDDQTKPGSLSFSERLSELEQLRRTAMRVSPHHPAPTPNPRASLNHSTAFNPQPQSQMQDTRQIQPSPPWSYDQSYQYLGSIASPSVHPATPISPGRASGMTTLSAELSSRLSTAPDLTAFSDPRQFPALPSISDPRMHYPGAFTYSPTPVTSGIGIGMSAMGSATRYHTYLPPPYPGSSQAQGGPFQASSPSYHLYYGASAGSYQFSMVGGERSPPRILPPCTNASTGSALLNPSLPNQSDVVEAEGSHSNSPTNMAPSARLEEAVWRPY
Sequence (Q13951 whole entry, looked up, the tested form may be a part): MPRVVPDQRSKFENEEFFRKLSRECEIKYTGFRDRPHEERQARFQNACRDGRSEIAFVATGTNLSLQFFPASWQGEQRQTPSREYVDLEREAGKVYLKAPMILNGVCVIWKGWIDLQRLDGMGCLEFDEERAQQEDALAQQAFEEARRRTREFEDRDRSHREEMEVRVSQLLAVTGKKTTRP

In the case of `CCC(=O)Nc1c(S(=O)(=O)c2ccccc2)c2nc3ccccc3nc2n1Cc1ccccc1`, the inhibition is reported as 62.4% (active).
`Brc1ccc(CSc2ccc(-c3ccco3)nn2)cc1` was tested, and the inhibition was 73.7% (active).
With `CCOc1cccc(/C=N/N2C(=O)CSC2=S)c1O` the inhibition was 77.6% (active).
With `O=c1[nH]c2ccccc2n2c(-c3ccccc3)nnc12` the inhibition was 66.7% (active).
With `COCC(C)OC(=O)c1c(N)n(CCCN2CCOCC2)c2nc3ccccc3nc12` (configuration not stated) the inhibition was 53.2% (active).

Going from `COc1c(O)ccc2c1CN1CCc3cc4c(cc3C1C2)OCO4` (configuration not stated) to `CCCN1C2=C(C(=O)CCC2)C(c2ccc(O)c(Br)c2)C2=C1CCCC2=O`, the inhibition rises from 20.3% to 29.9%.

Compared with `CC(C)Cn1c(CCC(=O)O)ccc1-c1cccs1`, `COC(=O)Cn1c2ccc(C)cc2c2nc(C)sc21` is higher in inhibition: 17% for the first, 24.5% for the second.

First: Cc1cccc(-n2c(N)c(C(=O)N3CCN(C)CC3)sc2=S)c1
Second: OCCN1CCN(C(=S)c2ccc(-c3ccccc3)cc2)CC1
The inhibition of the first is higher: 18.2% for the first, 15.5% for the second.

Going from `O=C1c2ccccc2C(Nc2ccc3c(c2)OCCO3)N1Cc1ccco1` (configuration not stated) to `O=c1cc(CN2CCN(S(=O)(=O)/C=C/c3ccccc3)CC2)c2ccc(O)cc2o1`, the inhibition rises from 2% to 34.5%.

First: Cc1cc(C)c2c3c(sc2n1)C(c1ccccc1)C(C#N)=C(N)O3 (configuration not stated)
Second: COc1ccc(C2C(C#N)=C(N)Oc3cc(N)ccc32)cc1OC (configuration not stated)
The inhibition of the first is higher: 1.6% for the first, -6.8% for the second.

First: Cc1cc(F)ccc1S(=O)(=O)Nc1ncnc2scc(-c3ccc(F)cc3)c12
Second: Cc1ccc(-c2cn3cc([N+](=O)[O-])ccc3n2)cc1
The inhibition of the first is lower: -13.5% for the first, -11.5% for the second.

First: CCN1/C(=C/C(=S)Nc2ccccc2)Sc2ccccc21
Second: CCN1C(=O)/C(=C2/Sc3ccccc3N2CCCS(=O)(=O)O)SC1=S
The inhibition of the first is lower: -2.1% for the first, 10.7% for the second.

First: CCOC(=O)c1cc2c(=O)n3ccccc3nc2n(CC(C)C)c1=NC(=O)c1c(-c2c(F)cccc2Cl)noc1C
Second: N#Cc1c(N)n(CCOC(=O)c2ccc(Cl)cc2)c2nc3ccccc3nc12
The inhibition of the first is lower: -8.1% for the first, 4% for the second.

First: CC(C)Oc1ccc(/C=C(\NC(=O)/C=C/c2ccco2)C(=O)NCCc2nc3ccccc3[nH]2)cc1
Second: CC(C)(C)OC(=O)c1c(N)n(CCCN2CCCC2=O)c2nc3ccccc3nc12
The inhibition of the first is lower: -3.3% for the first, 34.4% for the second.

First: N#CC1=C(N)Oc2cc(O)ccc2C1C1CCCCC1 (configuration not stated)
Second: CCCS(=O)(=O)N1CCCC(C(=O)NCc2ccco2)C1 (configuration not stated)
The inhibition of the first is lower: -0.9% for the first, 2.1% for the second.

Going from `CC(=O)Oc1ccc2c(C)c(CC(C)O)c(=O)oc2c1` (configuration not stated) to `COc1cccc2sc(Nc3nc(C)c(C(C)=O)s3)nc12`, the inhibition falls from 14% to 0.6%.
